This excerpt belongs to a sample that is enriched for hits.
Tgondii IFNg = inhibitors of Toxoplasma gondii growth with IFN-gamma; Toxoplasma gondii growth in IFN-gamma-treated host cells; hits give low values; activity change, negative = inhibition, % (no concentration beside the values); 69,000 tested, 3.8% active; AID 1259416; in the data active = activity change below about -70%, passing the limit was not always enough;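 note: host cells are HeLa cells infected with Toxoplasma gondii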
* hit, by the source's call; i = inactive; ! = repeats disagree.

SMILES | Tgondii IFNg
CC(C)(C)c1ccc(S(=O)(=O)Nc2ccc(C34CC5CC(CC(C5)C3)C4)cc2)cc1 | -96.2*
CN(Cc1nncn1C)c1ccc(C(=O)N2CCC(Cn3cccn3)CC2)cn1 | -3.8
O=C(CCn1ncc2ccccc21)N1CCC(c2ccncc2)CC1 | -36.0
CCCCNC(=O)c1nc(Nc2cccc(C)c2)c2ccccc2n1 | -56.7
CC(=O)Nc1ccc(C(=O)N(c2ccc(C)cc2)C2(C(=O)NCc3ccccc3)CCN(C(C)=O)CC2)cc1 | 79.5
O=C(NCCCOc1cccnc1)C1CCC(O)CC1 (centres undefined) | 0.4
COc1cc(-c2nc(Cn3ccn4nc(-c5ccccc5)cc4c3=O)c(C)o2)cc(OC)c1OC | -35.5
CC(C)(C)c1nc2ccccc2c2nnc(SCC(=O)c3ccc4c(c3)OCCO4)n12 | 0.6
CC(=O)N1CCC(C(=O)NCc2ccccc2)(N(Cc2ccc3c(c2)OCO3)C(=O)c2ccc(C)cc2)CC1 | -30.3
CCc1ccccc1NC(=O)N1CCC(c2nc(C(=O)N3CCCC3)c(C)o2)CC1 | 5.4
CC(C)Cn1c(CN(C)Cc2ncc[nH]2)nc2ccccc21 | -83.7*
CCn1c(CN2CCCC2c2nc(-c3ccncc3)no2)nc2ccccc21 (centres undefined) | -3.0
Cn1ccc2c(-c3ccc(C(=O)O)cn3)ccnc21 | 11.9
Cc1cnc(N2C[C@@H]3CN(Cc4cccc(C)n4)C(=O)[C@@H]3C2)nc1 | 8.5
Fc1ccc(C2CCNCC2COc2ccc3c(c2)OCO3)cc1 (centres undefined) | -75.2*
CCN(CC)CCOC(=O)C(c1ccccc1)c1ccccc1 | 22.3
COCCN(C)C(=O)c1nc(-c2cn(C(C)C)c(C)n2)n2ccccc12 | 16.2
C=CCN1C(=O)CCC12CCC(NC(=O)c1cscn1)CC2 (centres undefined) | 0.5
Cc1cccc(-c2nc(C)c(CCNC(=O)C(=O)Nc3ccc(Cl)cc3)s2)c1 | -22.3
CNS(=O)(=O)CCNC(=O)[C@@]12CNC[C@@H]1CN(C)C2 | -3.3
Cc1ccc(Nc2nc(N)nc(CN3CCc4ccccc4C3)n2)cc1 | -98.5*
O=C(NC(=S)NCc1ccccc1Cl)c1ccc(Cl)cc1Cl | -11.7
C=CCn1c(SCC(O)Cn2c3ccccc3c3ccccc32)nnc1-c1ccco1 (centres undefined) | -49.3
Cc1ccc(S(=O)(=O)Nc2cncc(C(=O)Nc3ccc(Cl)cc3)c2)c(C)c1 | -6.5
C/C=C/c1ccc(C2[C@@H]3CN(C(=O)Nc4ccc(C(F)(F)F)cc4)C[C@H]2N3)cc1 (some centres undefined) | -79.5*!
SMILES | Tgondii IFNg
N[C@@H]1CCCCN(c2c(F)cc3c(=O)c(C(=O)O)cn(C4CC4)c3c2Cl)C1 | -9.5
O=C(CN1C(=O)CCc2cc(S(=O)(=O)N3CCCCC3)ccc21)NCCc1ccc(Cl)cc1 | -44.7
CCc1ccc(NC(=O)Cn2c(=O)cc(C(=O)N3CCCCC3)c3ccccc32)cc1 | 4.0
COC(C(=O)N1N=C(c2c(-c3ccccc3)c3cc(Cl)ccc3[nH]c2=O)CC1c1ccccc1)c1ccccc1 (centres undefined) | -101.6*
CNCC(O)Cn1c(C)c(C)c2ccccc21 (centres undefined) | -3.2
COCCC(=O)N1CC2(CCN(Cc3ccsc3)C2)C1 | 1.4
Cc1nc(C(Cc2c[nH]c3ccccc23)NC(=O)c2snnc2C)cc(=O)[nH]1 (centres undefined) | 43.2
CC1=C(C(=O)NCc2ccc3c(c2)OCO3)C2(CCN(Cc3ccccc3)CC2)OC1=O | 7.2
O=C(Nc1cc(C(F)(F)F)cc(C(F)(F)F)c1)c1csc(-c2ccc(Cl)cc2)c1 | 48.3
CCCn1nnnc1SCC(=O)N1C(C)CCCC1C (centres undefined) | -75.7*
COc1ccc(NC(=O)c2nnn(Cc3nc(-c4cccc(OC)c4OC)oc3C)c2C)cc1Cl | 32.5
Cc1nccn1-c1ccccc1CNC(=O)c1cc(C(C)C)nn1C | -2.0
CNC(=O)Cc1ccc(-c2cccnc2OC)cc1 | 7.2
Cn1c(CCNC(=O)c2ccc(C(F)(F)F)cc2)nnc1SCc1ccccc1 | -55.8
CC[C@@H](C(=O)O)[C@@H]1O[C@@H]([C@@H](C)[C@H](O)[C@H](C)C(=O)[C@H](CC)[C@H]2O[C@]3(C=C[C@@H](O)[C@]4(CC[C@@](C)(C5CC[C@](O)(CC)[C@H](C)O5)O4)O3)[C@H](C)C[C@@H]2C)[C@@H](C)C[C@H]1C (some centres undefined) | -81.4*
S=C(NCCN1CCCCC1)NCc1ccccc1 | 31.3
CC(=O)c1ccc(-c2cc(NCc3ccncc3)nc3[nH]ccc23)nc1 | 0.3
N#Cc1ccc(-c2ccc3c(c2)[C@H]2[C@H](CCN2C(=O)C2CCCCC2)[C@H](CO)N3)cc1 | -31.4
Cc1cccc(-c2nc(CSc3nc4c(=O)[nH]cnc4n3-c3ccccc3)c(C)o2)c1 | -109.8*
Cc1oc(-c2ccc(C(=O)NCc3cccs3)cc2)nc1CN1CCc2ccccc21 | -94.3*
C[C@@H]1CN([C@@H](C)CO)C(=O)c2cc(NS(=O)(=O)c3cn(C)cn3)ccc2O[C@@H](C)CCCCO[C@@H]1CN(C)C(=O)Nc1ccc(C(F)(F)F)cc1 | 45.5
O=C1CCCN1CC1CCN(C(=O)c2ccc(-c3cncnc3)nc2)CC1 | 30.6
O=C(NCCc1csc(-c2cccc(F)c2)n1)c1ccc(F)cc1 | -62.0
CNS(=O)(=O)c1ccc(F)c(C(=O)Nc2ccccc2CN2CCCC2)c1 | 3.4
Brc1cccc(Nc2ncnc3cc4nc[nH]c4cc23)c1 | -20.4
SMILES | Tgondii IFNg
C=CCO[C@H]1CCN(C(=O)Cc2ccsc2)[C@H]1Cc1cnn(C)c1 | 42.7
COc1ccc(-c2nc3c(s2)CN(C(=O)Nc2cc(C)cc(C)c2)CC3)cc1 | -30.9
CC(C)COCC(CN(Cc1ccccc1)c1ccccc1)N1CCCC1 (centres undefined) | -76.1*!
Cc1oc(-c2ccc(NC(=O)c3ccsc3)cc2)nc1Cn1cccn1 | 120.3
CCOC(=O)COc1nc2ccc(Cl)cc2c(-c2ccccc2)c1C(C)=O | -22.8
O=C(c1ccno1)N1CC[C@H]2CN(Cc3ccc(Cl)cc3)S(=O)(=O)[C@@H]2CC1 | 2.4
Cn1c(=O)c2c(-c3ccc(F)cc3)cc(-c3cccc(F)c3)nc2n(C)c1=O | -10.0
Cc1ccccc1-c1ccc2c(c1)O[C@H](CN(C)C(=O)Nc1ccc(C(F)(F)F)cc1)[C@@H](C)CN([C@H](C)CO)S2(=O)=O | -97.1*
Cc1ccc(S(=O)(=O)N(C)C[C@H]2OCCCC[C@H](C)Oc3ccc(NC(=O)c4ccncc4)cc3C(=O)N([C@H](C)CO)C[C@@H]2C)cc1 | -8.4
O[C@@H]1CN(Cc2cc3n(n2)CCNC3)CC[C@H]1c1ccc2ccccc2c1 | -0.2
Cc1cc(NC(=O)CC2CCCC2)n(-c2ncnc3c2cnn3-c2ccc(F)cc2)n1 | -12.9
COCC1CN(C(=O)c2ccc(F)cc2)Cc2cnn(CC3CC3)c21 (centres undefined) | 2.6
Cc1cc(C(C)(C)CC(C)(C)C)ccc1OCCOCC[N+](C)(C)Cc1ccccc1 | -84.7*
CN(C)S(=O)(=O)N1CCCC(c2nccnc2-c2ccc(F)cc2)C1 (centres undefined) | -0.2
CCc1nc2ccccc2n1C(C)C(=O)NCc1nnc(-c2ccccc2)o1 (centres undefined) | 18.3
Cc1noc(C)c1NC(=O)Nc1ccc2c(c1)C(=O)N([C@@H](C)CO)C[C@@H](C)[C@H](CN(C)S(=O)(=O)c1cccs1)OCCCC[C@@H](C)O2 | i
Cc1c(Cl)c(C(=O)N2CCCC(O)(CN(C)C)C2)nn1C (centres undefined) | 8.3
O=C(Nc1ccc(Cl)cc1)OC1CN(C(c2ccccc2)c2ccccc2)C1 | -59.0
CCOc1ccc(C(=O)Nc2ccc(N3CCN(C(C)=O)CC3)cc2)cc1[N+](=O)[O-] | -13.5
O=C(c1ccco1)N1CCN(C(=O)c2cc3cccnc3n(Cc3ccc(F)cc3)c2=O)CC1 | -15.5
O=C(CCC(=O)N1CC[C@@H](c2ccc(F)cc2)[C@H](O)C1)c1ccccc1 | 12.9
CC(C)(C)C1CCc2onc(C(=O)NCC(C)(C)N3CCCCC3)c2C1 (centres undefined) | -14.6
O=C(Cn1ncc2c(N3CCCC3)ncnc21)Nc1cccc(Cl)c1 | -54.7
COc1cc(Nc2nc(SCc3ccc(C(C)(C)C)cc3)nc3ccccc23)cc(OC)c1 | -11.0
Cc1nc(-c2cccc(F)c2)sc1CCNC(=O)C(=O)Nc1ccc2c(c1)OCO2 | -97.9*

Screening data as filed in PubChem.
